Test [1] addresses Aldehyde dehydrogenase, mitochondrial (Homo sapiens) (UniProt P05091). Kind of test: qHTS for Inhibitors of the Aldehyde Dehydrogenase Family (ALDH2) Primary screen (AID 2061308).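 Further: plate controls were vehicle for no effect and reference inhibitor for full effect; nearly all actives have a fitted effect of over 55% in size.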 On the technique in general: In qHTS, concentration-response curves come from the screen itself.
The target of test [2] is Retinaldehyde dehydrogenase 3 (Homo sapiens) (UniProt P47895). Nature of the test: qHTS for Inhibitors of the Aldehyde Dehydrogenase Family (ALDH1A3) Primary screen (AID 2061315).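 Further: plate controls were DMSO vehicle for no effect and reference inhibitor for full effect.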

Results filed as inconclusive are left out. A number with no mark means an inactive call. Active and inactive are the calls of the source. The call rests on the fitted dose curve; in most records, active means well fitted curve in the direction sought with a large enough effect; inconclusive means small, poorly fitted or top-dose-only effect, or another doubt; inactive means no such curve, though single readings can be large; an effect the other way counts as inactive or inconclusive.

In the case of `COC(=O)c1cncc(NC(=O)c2cccs2)c1`, the Potency entry in test [1] and in test [2] was “inactive” each time.

For `O=C(Oc1cccnc1)c1cccs1`, the Potency result in test [1] and in test [2] was “inactive” in each case.

Take `CC(=O)Nc1ccc(NC(=S)NC(=O)c2ccc(C(C)(C)C)cc2)cc1`: the Potency entry in test [1] and in test [2] was “inactive” throughout.

Consider `CCOc1ccccc1-c1nnc2n1N=C(c1cc(OC)cc(OC)c1)CS2`, for which the Potency entry in test [1] and in test [2] was “inactive” in each case.

Turning to `O=C(NCCCc1cnc[nH]1)NCCCN(Cc1ccc(Cl)c(Cl)c1)c1ccc(Br)cn1`, the Potency entry in test [1] and in test [2] was “inactive” each time.

As to `COc1ccc(C2=Nn3c(nnc3-c3ccccc3OC)SC2)cc1O[C@H]1CCOC1`, the Potency result in test [1] and in test [2] was “inactive” each time.

With `C[C@@H]1O[C@@H](O[C@H]2[C@H](OC(=O)[C@]34CCC(C)(C)C[C@H]3C3=CCC5[C@@]6(C)C[C@H](O)[C@H](O[C@@H]7O[C@H](CO)[C@@H](O[C@@H]8O[C@H](CO)[C@@H](O)[C@H](O)[C@H]8O)[C@H](O)[C@H]7O)[C@@](C)(CO)C6[C@H](O)C[C@@]5(C)[C@]3(C)C[C@H]4O)OC[C@H](O)[C@@H]2O)[C@H](O)[C@H](O)[C@H]1O[C@@H]1OC[C@@H](O)[C@H](O[C@@H]2OC[C@](O)(CO)[C@H]2O)[C@H]1O` (some centres not stated), the values for the activity change, negative = inhibition in test [1] and in test [2] were -1.66% [at 11.2 µM] and -12.4% [at 11.2 µM], respectively.

Turning to `Cc1ccnc(NC(=S)N2CC3CN(c4cccc(C(F)(F)F)c4)CC3C2)c1` (configuration not stated), the Potency result in test [1] and in test [2] was “inactive” throughout.

Take `C[C@@H]1O[C@@H](O[C@H]2[C@H](O[C@H]3CC[C@@]4(C)C(CC[C@]5(C)C4C=C[C@]46OC[C@@]7(CCC(C)(C)C[C@H]74)[C@@H](O)C[C@]65C)[C@]3(C)CO)O[C@H](CO)[C@@H](O)[C@@H]2O[C@@H]2O[C@H](CO)[C@@H](O[C@@H]3O[C@@H](C)[C@H](O)[C@@H](O)[C@H]3O)[C@H](O)[C@H]2O)[C@H](O)[C@H](O)[C@H]1O` (some centres not stated): the Potency result in test [1] and in test [2] was “inactive” each time.

For `COc1cc(O)c(C(CC(=O)N2CCCC(C(=O)N3CCCCC3)C2)c2ccc3c(c2)OCO3)c(OC)c1` (configuration not stated), the Potency result in test [1] and in test [2] was “inactive” each time.

As for `Cc1ccc(OCCn2c(CCNCC3CCCCC3)nc3ccccc32)cc1`, the Potency result in test [1] and in test [2] was “inactive” throughout.

Values taken from PubChem BioAssay (NCATS).
